Experimental data taken from PubChem BioAssay (NCI).
Compounds without any hit were thinned out: in the full panel of roughly 83,000, 20% have a hit.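 Step 1: grow cells in 96-well plates. Step 2: add test compound at a single concentration. Step 3: incubate 48 h. Step 4: record percent growth.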 A number with no mark means an inactive call. The source made the active and inactive calls. The calls were made as follows: active = growth percent below 10; inactive = the rest.

Key:
Assay in all cases: NCI-60 one-dose screen, 48 h (100 = growth as untreated, 0 = no growth, -100 = all killed)
Conditions in all cases: 10 µM
[1] = tested on: HT29 colon
[2] = tested on: SNB-75 CNS
[3] = tested on: SNB-19 CNS
[4] = tested on: U251 CNS
[5] = tested on: PC-3 prostate
[6] = tested on: SK-MEL-5 melanoma
[7] = tested on: UACC-62 melanoma
[8] = tested on: LOX IMVI melanoma
[9] = tested on: SK-MEL-28 melanoma
[10] = tested on: SK-MEL-2 melanoma

Row | SMILES | growth [1] | growth [2] | growth [3] | growth [4] | growth [5] | growth [6] | growth [7] | growth [8] | growth [9] | growth [10]
1 | CCOC(=O)c1ccc(NC(=O)Nc2ncc(Cl)cc2Cl)cc1 | 95.3% | 119% | 106% | 99.2% | 77% | 104% | 87% | 110% | 106% | 102%
2 | CCN(CC)CCOc1nc2cc(OC)c(OC)cc2c2c1-c1ccc(OC)cc1C2=O | 40.4% | 56.5% | 73.4% | 60% | 81.8% | 91% | 78.9% | 30.4% | 112% | 74.2%
3 | O=C1ON=[N+](c2ccc(Cc3ccc([N+]4=NOC(=O)C4CN4CCOCC4)cc3)cc2)C1CN1CCOCC1 (stereo not given) | 89.7% | 72.6% | 86.5% | 62.8% | 56.5% | 53.2% | 53.4% | 65% | 74.9% | 78.6%
4 | CCN(CC)CCOc1nc2ccccc2c2c1-c1ccc(OC)cc1C2=O | -12.9% (active) | 1.69% (active) | 24.6% | -10.8% (active) | 7.51% (active) | -84% (active) | 8.63% (active) | -47.2% (active) | 4.25% (active) | -2.62% (active)
5 | CC(=O)O[C@]1(C)CC[C@H]2[C@H](CNCCc3ccc(Cl)cc3)C(=O)O[C@@H]2C2=C(C)C(=O)C[C@H]21 | 90% | 64.1% | 79.4% | 91.3% | 86.9% | 92.2% | 97.9% | 90.6% | 101% | 114%
6 | O=[N+]([O-])c1cccc(N=Cc2ccc3c(c2)OCO3)c1 | 105% | 96.7% | 130% | 97.1% | 106% | 111% | 105% | 91.4% | 117% | 98.1%
7 | Cc1cccc(C)c1NC(=O)c1sc2nc3c(cc2c1N)C(=O)CCC3 | 85.6% | 82.6% | 66.5% | 85.6% | 70.2% | 57.7% | 67.4% | 91.3% | 81.3% | 69.7%
8 | N#Cc1ncc(-c2ccc(C(F)(F)F)cc2)c(NCc2cc(C(F)(F)F)cc(C(F)(F)F)c2)n1 | 9.29% (active) | 37.9% | 29.8% | 27.3% | 1.54% (active) | 75.3% | 19.4% | 14.9% | 39.3% | -2.7% (active)
9 | CSCCCNC(=O)c1ccc2c(c1)/C(=C/c1[nH]c(C)cc1C)C(=O)N2 | 31.2% | -1.79% (active) | 60.7% | 43.6% | 11.4% | 30.5% | 15.6% | 32.5% | 17.6% | -27.6% (active)
10 | c1ccc(C(NC2CC3CCC2C3)c2ccccc2)cc1 (stereo not given) | 85.8% | 93.5% | 99% | 91.9% | 97.2% | 99.7% | 87.2% | 95.3% | 110% | 89.6%
11 | N#CCCN(NC(=O)OCc1ccccc1)C(=O)OCc1ccccc1 | 106% | 81.4% | 108% | 102% | 93.4% | 108% | 101% | 94.3% | 119% | 106%
12 | C#Cc1ccc(-n2c(/C=C/c3cc(OC)cc(OC)c3)nc3ncccc3c2=O)cc1 | 100% | 55% | 98% | 72% | 68.5% | 60.7% | 85.8% | 76.2% | 96.7% | 53.7%
13 | O=C(Nc1ccncc1)C(=O)c1cn(S(=O)(=O)c2cc(Cl)cc(Cl)c2)c2ccccc12 | 42.4% | 59.6% | 82.4% | 58.1% | 63.9% | 62.7% | 57.4% | 48% | 78.4% | 61.7%
14 | Oc1[nH]c2ccc(Cl)cc2c1/C=c1/ccc2c(c1)N=C(c1cccs1)N=2 | 43.8% | 6.31% (active) | 62% | 61.3% | 62.5% | 52.8% | 53.6% | 42.5% | 71.1% | 73.5%
15 | O=C1c2ccc3c4c(ccc(c24)C(=O)N1CCNCc1ccccc1)C(=O)N(CCNCc1ccccc1)C3=O | -16.5% (active) | 105% | 8.03% (active) | -46.3% (active) | 28.3% | -97.9% (active) | -31.6% (active) | -47.9% (active) | 6% (active) | 119%
16 | O=C(Nc1ccc(CO)cc1)c1ccccc1Nc1ccnc(C(F)(F)F)c1 | 109% | 87.8% | 106% | 95.4% | 99.5% | 107% | 95.4% | 92.2% | 101% | 123%
17 | CC12O[C@H](C[C@@H](OC(=O)c3ccccc3)[C@H]1O)n1c3ccccc3c3c4c(c5c6ccccc6n2c5c31)C(=O)NC4=O | 78.5% | 45.7% | 101% | 77.1% | 42.5% | 48.6% | 55% | 72.7% | 90.4% | 54.2%
18 | CC/C(=C(/c1ccc(OCCN(C)C)cc1)c1ccc(OC(=O)CCCCCCCCC(=O)c2c(C)[nH]c(/C=C3\N=C(c4ccc[nH]4)C=C3OC)c2C)cc1)c1ccccc1 | 25.9% | 64.7% | 81.4% | 43.5% | 43% | 29.3% | 51.2% | 20.8% | 84.3% | 95.6%
19 | CCCCCCN1C(=O)C2=C(c3ccc(Cl)cc3)Nc3c(c(C)nn3-c3ccccc3)C2c2ccccc21 (stereo not given) | 98.1% | 83.6% | 89.4% | 87.8% | 76.7% | 92.7% | 94.8% | 94.6% | 96.4% | 91.1%
20 | Fc1ccc(-c2nnc(-c3c(-c4ccc(F)cc4)nc4ccccn34)o2)cc1 | 79.2% | 37.4% | 92.8% | 81.2% | 84.6% | 80.4% | 92.2% | 65.4% | 85% | 120%
21 | C(CCCC1=NCCO1)CCCC1=NCCO1 | 118% | 77.5% | 97.8% | 97.9% | 98% | 99.7% | 93% | 94% | 95.4% | 98.3%
22 | CC(=O)OCc1cc(-c2nc3ccccc3[nH]c2=O)nn1-c1ccc(Cl)cc1 | 104% | 98.6% | 89.4% | 100% | 99% | 97.8% | 89.3% | 102% | 107% | 100%
23 | O=C(Nc1cccc(-n2cc(-c3ccncc3)c(-c3cc(O)cc(Cl)c3)n2)c1)Nc1ccc(Cl)c(C(F)(F)F)c1 | 35.3% | 24.1% | 44.5% | -26.5% (active) | 5.34% (active) | 23.8% | -1.44% (active) | 2.08% (active) | -13.5% (active) | -37.9% (active)
24 | CCN(CC)CCC(CNc1c(C)cnc2cc(Cl)ccc12)c1ccc(Cl)c(Cl)c1 (stereo not given) | 11.6% | 59.2% | 71.7% | 46.4% | 49.4% | -92.3% (active) | -48.5% (active) | 37.8% | -75.3% (active) | 107%
25 | NC(=O)SCC(=O)Nc1ccc(S(N)(=O)=O)cc1 | 107% | 96.3% | 104% | 104% | 100% | 102% | 89% | 97% | 113% | 111%
26 | COc1cc2c(cc1OCCCCCCN1CCN(CC(=O)Nc3ccc(Cl)cc3C(=O)c3ccccc3Cl)CC1)N=CC1CCCN1C2=O (stereo not given) | -56.8% (active) | -84.5% (active) | -77.7% (active) | -100% (active) | -100% (active) | -100% (active) | -98.7% (active) | -93.9% (active) | -85.8% (active) | -69.6% (active)
27 | COc1ccc2c(c1)sc1nc(-c3ccccc3)c(-c3ccsc3)n12 | -5.75% (active) | 6.18% (active) | 40.8% | 26.9% | 16.6% | 9.67% (active) | 36.3% | 40.3% | 60.7% | 5.47% (active)
28 | COc1cc(/C=C\c2cc(OC)c(OC)c(OC)c2)cc(NS(=O)(=O)c2ccc(Cl)cc2)c1OC | 5.17% (active) | 49.1% | 58.4% | 20.5% | 13.7% | 24.3% | 39.3% | 35.8% | 70.8% | 17.8%
